Screens from PubChem BioAssay.
hERG WT inh = inhibitors of human wildtype KCNH2 potassium channel; Q12809; U2OS, BacMam KCNH2, thallium flux FluxOr; active compounds read low; activity change, % at 1.84 µM; 340,000 tested, 0.37% active; AID 720551;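 active = maximum activity change below -70%; inconclusive = maximum activity change between -70% and -50%; inactive = maximum activity change above -50%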; also: % is scaled to controls: 0 for no effect and ±100 for the full control effect
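U2OS cells transduced with wild-type KCNH2 virus are loaded with FluxOr dye for 45 min, and thallium flux is measured in kinetic reads before and after stimulation buffer. Rate constants are normalized to DMSO controls.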
TRPV1 agonist = agonists of human vanilloid receptor 1 (TRPV1); Q8NER1; TRPV1-expressing cells, Fluo-8 calcium influx, agonist mode; activation, % at 8.33 µM; 320,000 tested, 0.19% active; AID 540275; in the data active = activation above about 80%; inconclusive = between about 30% and that limit; also: 0% is about no effect
Target sequence (Q8NER1 whole entry, looked up): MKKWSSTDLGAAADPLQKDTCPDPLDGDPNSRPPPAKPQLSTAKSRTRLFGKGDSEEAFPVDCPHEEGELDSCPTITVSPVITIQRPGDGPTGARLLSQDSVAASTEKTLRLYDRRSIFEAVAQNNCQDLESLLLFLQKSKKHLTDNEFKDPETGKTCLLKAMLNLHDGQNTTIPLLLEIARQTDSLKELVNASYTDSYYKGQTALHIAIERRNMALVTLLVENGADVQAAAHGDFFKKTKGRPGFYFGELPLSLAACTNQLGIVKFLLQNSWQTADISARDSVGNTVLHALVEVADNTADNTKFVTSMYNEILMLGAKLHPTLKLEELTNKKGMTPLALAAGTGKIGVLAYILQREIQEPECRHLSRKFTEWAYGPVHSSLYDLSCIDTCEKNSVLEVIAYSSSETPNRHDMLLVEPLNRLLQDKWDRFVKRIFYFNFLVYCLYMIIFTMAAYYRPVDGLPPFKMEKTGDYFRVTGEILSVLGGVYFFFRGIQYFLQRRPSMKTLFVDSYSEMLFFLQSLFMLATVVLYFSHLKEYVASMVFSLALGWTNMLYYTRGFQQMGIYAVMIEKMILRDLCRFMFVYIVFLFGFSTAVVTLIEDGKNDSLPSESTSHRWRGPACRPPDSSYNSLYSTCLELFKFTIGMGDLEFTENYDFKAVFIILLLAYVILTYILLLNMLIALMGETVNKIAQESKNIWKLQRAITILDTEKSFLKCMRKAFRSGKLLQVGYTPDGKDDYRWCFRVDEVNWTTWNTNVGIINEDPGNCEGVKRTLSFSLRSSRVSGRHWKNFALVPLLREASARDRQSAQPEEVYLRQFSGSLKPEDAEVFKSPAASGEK
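Cells expressing TRPV1 were dye-loaded with Fluo-8 and read kinetically: 10 s baseline, 3 min after compound (agonist portion), then 2 min after EC20 capsaicin (allosteric enhancer portion). Calcium-bound dye fluorescence at 480/520 nm.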
TRPV1 potentiator = human TRPV1 potentiation | Q8NER1 | TRPV1-expressing cells, Fluo-8 calcium influx, capsaicin EC20 potentiation | potentiation, % at 8.33 µM | 320,000 tested, 0.02% active; in the data active = potentiation above about 80%; inconclusive = between about 30% and that limit; also: 0% is about no effect
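Fluo-8 calcium influx in TRPV1-expressing cells, kinetic read (ex 480/em 520 nm). Compound added and read 3 min for agonist activity, followed by capsaicin at EC20 final and 2 min further read for enhancement.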
KCNH2 3.1 inh = inhibitors of human KCNH2 3.1 potassium channel isoform | U2OS KCNH2 3.1, thallium flux FluxOr; active compounds read low | 340,000 tested, 0.95% active | activity change, % (tested at about 1.8 µM);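 active = maximum activity change below -70%; inconclusive = maximum activity change from -70% to -50%; inactive = maximum activity change above -50%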;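 also: thallium influx rate constant from kinetic fluorescence after stimulation buffer; % is scaled to controls: 0 for no effect and ±100 for the full control effect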
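Steps: virus added to U2OS suspension (4 h, RT, dark); medium with 10% FBS added, cells plated, 37 C overnight; FluxOr/Red40 loading buffer 45 min RT; stimulation buffer, 2 min kinetic read; rate constant normalized.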
TRPML1 blocker = inhibitors of human TRPML1 channel. AID 624415. TRPML1-inducible cells, Ca2+ dye fluorescence, FDSS; active compounds read low; inhibition of EC80 agonist-evoked calcium signal. 390,000 tested, 0.02% active. activity change, negative = inhibition, % (test concentration not listed). Q9GZU1; in the data active = activity change below about -50%; inconclusive = between about -30% and that limit;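 also: stimulus is agonist 54-4 at its EC80 concentration; % is scaled to controls: 0 for no effect and ±100 for the full control effect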
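Tet-induced TRPML1-DL cells loaded with Ca8 no-wash calcium dye were read kinetically on FDSS. Compound addition was followed by EC80 agonist 54-4 (4 uM final); inhibition was read over 110 s.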
TRPML1 ag = human mucolipin-1 channel agonism; Q9GZU1; 410,000 tested, 0.12% active; TRPML1-expressing cells, Ca2+ dye fluorescence, FDSS; activation, % (concentration not given with the values); in the data active = activation above about 50%; inconclusive = mostly about 30% to 49%; also: 0% is about no effect
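In this qHTS format, compounds were pin-transferred onto Ca8-dye-loaded TRPML1-DL cells induced with Tet overnight, and intracellular Ca2+ fluorescence was recorded kinetically for 110 s after a 10 s baseline. A subsequent 4uM final 54-4 (EC80) addition followed by a second 110 s read served as the antagonist phase.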
Active calls of the source: *; ? = inconclusive; / = no result given. Only some compounds are listed: those with a hit (about 1.3% of all), similar ones and a draw of the others.

SMILES	hERG WT inh	TRPV1 agonist	TRPV1 potentiator	KCNH2 3.1 inh	TRPML1 blocker	TRPML1 ag
Cc1ccc(/C=C/C(=O)N2CCCC(C)C2)cc1 (configuration not stated)	3	?	-6	23	17	1
COc1ccc(N2CCN(CCC(O)c3ccc4ccccc4c3)CC2)cc1 (configuration not stated)	?	2	18	-103*	-14	0
COc1ccc(-c2nn(C)c3sc(C(=O)Nc4cccc(F)c4)cc23)cc1OC	/	/	/	/	6	1
C(/C=C/c1ccccn1)=C\c1ccccc1	-5	/	/	-81*	2	2
Cc1cccc(CSc2ncccc2C(=O)O)c1	-87*	0	9	5	-8	-1
CCC(C)(C)C(=O)Nc1cc([N+](=O)[O-])ccc1Cl	-3	-1	-6	12	6	-1
COCCNC(=O)COc1ncnc2scc(-c3ccc(F)cc3)c12	-16	-1	8	-112*	2	3
COc1ccccc1C(=O)NCC(=O)N1CCN(C/C=C/c2ccccc2)CC1	-14	/	/	-18	14	2
COc1ccc(OC)c(C2C(C#N)=C(N)Oc3c2c(C)nn3-c2cccc(Cl)c2)c1 (configuration not stated)	4	3	0	-94*	-10	0
Cc1cc(N2CCCCC2)nc(N)n1	-2	18	-9	-3	-10	56*
CC(Oc1ccc(Cl)cc1)C(=O)Nc1ccccc1N1CCOCC1 (configuration not stated)	-12	/	/	/	-5	74*
Cc1ccc(C(=O)Oc2ccc(C(=O)COC(=O)C3CC(=O)N(Cc4ccco4)C3)cc2)cc1 (configuration not stated)	-1	-2	5	-87*	3	0
CCCCCC1CCC(C(=O)N2CCOCC2)CC1 (configuration not stated)	4	94*	0	-3	-8	0
CC(C)N(c1ccc(C=O)cc1)C(C)C	/	/	/	/	/	-1
Cc1ccc(N2C(=O)C3CCC(C)(C2=O)C3(C)C)cc1 (configuration not stated)	-1	-1	5	-77*	6	0
COc1cccc(CNC(=O)CN2C(=O)N(c3ccc(C)cc3C)S(=O)(=O)c3ccccc32)c1OC	/	/	/	/	2	0
COc1ccc(C(=O)C2CCCN(Cc3cccn3-c3nccs3)C2)cc1OC (configuration not stated)	-35	1	-11	?	-17	1
CN(Cc1ccccc1)/[N+]([O-])=N/Oc1ccc([N+](=O)[O-])cc1[N+](=O)[O-]	/	/	/	/	-13	1
COC(=O)c1ccc(CSc2nnc(CS(=O)Cc3ccc(Br)cc3)n2-c2ccccc2)cc1 (configuration not stated)	-2	3	7	-9	-3	3
Cc1oc(-c2cccc(Cl)c2)nc1CN1CCC(C(=O)N2CCN(c3ccccc3F)CC2)CC1	-3	7	-6	-91*	-18	0
Cc1cccc(N2C(=O)C(O)=C(C(=O)c3cccs3)C2c2ccc(F)cc2)n1 (configuration not stated)	-227*	-1	-2	-21	22	2
Cc1ccccc1NC(=O)CN1C(=O)CCn2nc(-c3cccn3C)cc21	/	/	/	/	10	1
CC(C)(C)c1ccc(OCCCN2CCCC2)cc1	40	-4	2	-86*	33	1
CCOC(=O)[C@H]1[C@H]2COc3ccc(Br)cc3[C@@H]2N2C(=O)c3ccc(C)cc3NC(=O)[C@@]12C	-6	80*	13	-31	31	2
O=C(C[C@H]1C(=O)N(C2CCCCC2)C[C@@H]1Cc1ccccc1)Nc1ccccc1	-2	85*	10	0	-14	0
Cc1cc[n+](CCC2CCCCC2)c2ccccc12	/	/	/	/	/	-1
CCCN1CNc2c(c(=O)[nH]c(=S)n2CCc2c(OC)cccc2OC)C1	/	/	/	/	/	0
